The source of these data is the supplement of paper PMC7156485.

Holding throughout (conditions): concentration: 10 µM; 24 h
The subject of test [1] is HCC1569. The test is described as follows: cell number relative to DMSO (% of DMSO); higher = more cells (less growth inhibition / toxicity). An outline of the steps: (§1)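 Using 384-well plates with 800 cells per well in RPMI plus 10% FBS, HCC1569 and TDF cells were exposed to compounds at 10 µM, in triplicate, for 24 h at 37 °C. Imaging of six fields per well at ×10 followed H1.0 and DAPI staining. The reported quantity, H1.0 nuclear intensity or cell number, is a median of replicates given as percent of the plate control, and HCC1569 values were smoothed for positional effects.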

Test [2] deals with TDF. The description is as above. An outline of the steps:
as §1

The test system of test [3] is TDF. The test is described as follows: H1.0 immunofluorescence intensity relative to DMSO (% of DMSO); higher = stronger H1.0 induction, active = 120 or more. An outline of the steps: as §1
Test [4] deals with HCC1569. The test is described as follows: H1.0 immunofluorescence intensity relative to DMSO (% of DMSO); higher = stronger H1.0 induction, active = 140 or more. Summed up:
as §1

± gives the standard deviation of the averaged measurements.
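For H1.0 immunofluorescence intensity relative to DMSO in this document: TDF is a line of transformed human dermal fibroblasts of mesenchymal origin.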
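For cell number relative to DMSO in this document: TDF denotes transformed human dermal fibroblasts of mesenchymal origin.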

Regarding `Cn1c(=O)c2[nH]cnc2n(C)c1=O` [Theophylline], the values for the cell number in test [1] and in test [2] were 100 and 95.5, respectively. Besides, the H1.0 immunofluorescence intensity in test [3] was 97 (inactive); in test [4], 103 (inactive).

As for `Nc1ncnc2c1nc(Br)n2C1OC2COP(=O)([O-])OC2C1O.[Na+]` (configuration not stated) [8-Bromo-cAMP sodium], the cell number came to 104 in test [1] and 110 in test [2]. In addition, the H1.0 immunofluorescence intensity in test [3] is 95.5 (inactive); in test [4] it was 90.3 (inactive).

For the compound `Cl.NC1(C(=O)O)CC1` [1-Aminocyclopropanecarboxylic acid hydrochloride], the cell number in test [1] was found to be 100; in test [2] it was 102. The H1.0 immunofluorescence intensity in test [3] is 96.5 (inactive); in test [4] it was 100 (inactive).

For `Cl.O[C@H](c1cc(C(F)(F)F)nc2c(C(F)(F)F)cccc12)[C@@H]1CCCCN1`, the cell number in test [1] was determined as 52; in test [2] it was 56.7. Besides, the H1.0 immunofluorescence intensity was 131 (active) in test [3] and 170 (active) in test [4].

Regarding `COc1ccc(/C=C\c2cc(OC)c(OC)c(OC)c2)cc1OP(=O)([O-])[O-].[Na+].[Na+]`, the cell number in test [1] came out at 57.8; in test [2] it was 10.1. Also, the H1.0 immunofluorescence intensity in test [3] was 197 (active); in test [4] it was 140 (inactive).

On to `CC(C)CCC[C@@H](C)[C@H]1CC[C@H]2[C@@H]3CC(=O)[C@H]4C[C@@H](O)CC[C@]4(C)[C@H]3CC[C@]12C` [(3beta,5alpha)-3-hydroxycholestan-6-one], for which the figures for the cell number in test [1] and in test [2] were 105 and 92.5, respectively. In addition, the H1.0 immunofluorescence intensity was 98.5 (inactive) in test [3] and 98.6 (inactive) in test [4].

Consider `CC(=O)O.O=C(O)c1ccc2c3c1cccc3c(=O)n1c3ccccc3nc21`, for which the results for the cell number in test [1] and in test [2] were 99.7 and 89.6, respectively. The H1.0 immunofluorescence intensity in test [3] is 91.3 (inactive); in test [4] it was 105 (inactive).

In the case of `O=C1C=C(CO)OCC1=O` [5-hydroxy-2-(hydroxymethyl)-4H-pyran-4-one], the cell number in test [1] was determined as 105; in test [2] it was 94.6. The H1.0 immunofluorescence intensity in test [3] was 92.9 (inactive); in test [4] it was 92 (inactive).

On to `COc1ccc(C2CC(=O)c3c(O)cc(OC4OC(COC5OC(C)C(O)C(O)C5O)C(O)C(O)C4O)cc3O2)cc1O` (configuration not stated) [Hesperidine], for which the figures for the cell number in test [1] and in test [2] were 107 and 102, respectively. For the same compound, the values for the H1.0 immunofluorescence intensity in test [3] and in test [4] were 93.2 (inactive) and 84.8 (inactive), respectively.

In the case of `CCCN(CCC)C(=O)C(CCC(=O)O)NC(=O)c1ccccc1` (configuration not stated) [Proglumide], the cell number came out at 109 in test [1] and 112 in test [2]. In addition, the values for the H1.0 immunofluorescence intensity in test [3] and in test [4] were 88.6 (inactive) and 88 (inactive), respectively.

Consider `CCN(CC)C(=O)C(C#N)=Cc1cc(O)c(O)c([N+](=O)[O-])c1` [Entacapone], for which the results for the cell number in test [1] and in test [2] were 98.2 and 92, respectively. In addition, the H1.0 immunofluorescence intensity in test [3] is 95.3 (inactive); in test [4], 105 (inactive).

Consider `CC(C)C(NC(=O)OCc1ccccc1)C(=O)NC(C=O)Cc1ccccc1` (configuration not stated), for which the cell number in test [1] came out at 99.5; in test [2], 96.2. In addition, the H1.0 immunofluorescence intensity in test [3] was 103 (inactive); in test [4], 102 (inactive).

Take `O=c1[nH]ccc2c(S(=O)(=O)N3CCCNCC3)cccc12`: the cell number in test [1] came out at 106; in test [2], 110. Also, the H1.0 immunofluorescence intensity is 86 (inactive) in test [3] and 104 (inactive) in test [4].

As to `CC(C)(CO)Cc1cc(C(C)(C)C)c(O)c(C(C)(C)C)c1`, the values for the cell number in test [1] and in test [2] were 102 and 106, respectively. The H1.0 immunofluorescence intensity in test [3] was 94.6 (inactive); in test [4], 109 (inactive).

For `CCC(CO)Nc1nc(NCc2ccc(-c3ccccn3)cc2)c2ncn(C(C)C)c2n1` [CR8, (S)-Isomer], the cell number in test [1] worked out at 52.6; in test [2] it was 23.5. Moreover, the figures for the H1.0 immunofluorescence intensity in test [3] and in test [4] were 124 (active) and 128 (inactive), respectively.

`Cc1cc(O)c2c(c1)C(=O)c1cc(O)cc(O)c1C2=O` [Emodin]: the cell number came to 98.4 ± 1.2 in test [1] and 96.8 ± 5.4 in test [2]. Besides, the H1.0 immunofluorescence intensity in test [3] was 98.6 (inactive); in test [4] it was 89.8 (inactive).

Consider `CC(N)(COP(=O)(O)O)C(=O)O` (configuration not stated) [2-methyl-O-phosphonoserine], for which the cell number is 97.7 in test [1] and 102 in test [2]. Besides, the H1.0 immunofluorescence intensity in test [3] was 96 (inactive); in test [4], 102 (inactive).

On to `Cc1nn(C)c2nc(NNC(=O)Nc3cc(Cl)nc(Cl)c3)cc(C(C)C)c12`, for which the cell number came out at 66 in test [1] and 12.8 in test [2]. In addition, the H1.0 immunofluorescence intensity is 170 (active) in test [3] and 140 (active) in test [4].

With `COc1ccc(-c2ccc3cc(C(=O)O)ccc3c2)cc1C12CC3CC(CC(C3)C1)C2` [Adapalene], the cell number in test [1] worked out at 85.4; in test [2], 88.7. The H1.0 immunofluorescence intensity in test [3] is 99.5 (inactive); in test [4] it was 102 (inactive).

With `C[N+](C)(CCCCCC[N+](C)(C)CCCN1C(=O)c2cccc3cccc(c23)C1=O)CCCN1C(=O)c2cccc3cccc(c23)C1=O.[Br-].[Br-]`, the cell number is 100 in test [1] and 101 in test [2]. Further, the H1.0 immunofluorescence intensity in test [3] was 97.2 (inactive); in test [4], 108 (inactive).

With `NC(=O)c1ncn(C2OC(CO)C(O)C2O)c1O` (configuration not stated) [Mizoribine], the cell number in test [1] was 101; in test [2], 99.2. Moreover, the H1.0 immunofluorescence intensity is 91.2 (inactive) in test [3] and 89.3 (inactive) in test [4].

As to `c1cc(-c2cnn3cc(-c4ccc(OCCN5CCCCC5)cc4)cnc23)ccn1` [AMPK Inhibitor,                  Compound C], the cell number in test [1] and in test [2] was 102 each time. Moreover, the H1.0 immunofluorescence intensity is 85.8 (inactive) in test [3] and 106 (inactive) in test [4].

Regarding `O=C(CCCN1CCC(O)(c2ccc(Cl)cc2)CC1)c1ccc(F)cc1` [Haloperidol], the figures for the cell number in test [1] and in test [2] were 91 ± 7.7 and 92.6 ± 3.7, respectively. Further, the H1.0 immunofluorescence intensity in test [3] is 101 (inactive); in test [4], 117 (inactive).
